{"source": "PubChem BioAssay (EPA / NIEHS)", "note": "Records with an inconclusive call do not appear. Calls of active or inactive are those of the source. How the source made its calls: active means hit-call score of the fitted dose curve at least 0.9, where 1 is the maximum; inconclusive means response in the unintended direction; inactive means score below 0.9.", "data": [{"molecular_target": "Steroid hormone receptor ERR1 (Homo sapiens) (UniProt P11474)", "sequence (P11474 whole entry, looked up)": "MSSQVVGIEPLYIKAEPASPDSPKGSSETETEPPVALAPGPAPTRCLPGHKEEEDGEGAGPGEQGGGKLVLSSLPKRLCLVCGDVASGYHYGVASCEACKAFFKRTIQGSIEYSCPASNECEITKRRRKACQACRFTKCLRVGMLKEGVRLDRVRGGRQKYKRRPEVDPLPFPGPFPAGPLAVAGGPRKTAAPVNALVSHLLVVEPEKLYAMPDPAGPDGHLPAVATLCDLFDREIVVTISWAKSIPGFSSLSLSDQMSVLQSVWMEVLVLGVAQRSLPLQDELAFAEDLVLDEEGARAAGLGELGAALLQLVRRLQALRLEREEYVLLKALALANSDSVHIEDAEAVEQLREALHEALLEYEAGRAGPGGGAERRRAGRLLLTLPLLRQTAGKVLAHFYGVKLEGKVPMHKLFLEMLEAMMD", "assay": "ATG_ERRa_TRANS: Attagene TRANS-FACTORIAL HepG2 Assay for human Estrogen-Related Receptor alpha (ERRa) (AID 2282971)", "details": "HepG2 Attagene TRANS reporter, ERRa transactivation", "procedure": "ATG_TRANS is a cell-based, multiplexed-readout assay that uses HepG2, a human liver cell line, with measurements taken at 24 hours after chemical dosing in a 24-well plate.ATG_ERRa_TRANS is one of 30 assay component(s) measured or calculated from the ATG_TRANS assay. It is designed to make measurements of mRNA induction, a form of inducible reporter, as detected with fluorescence intensity signals by Reverse transcription polymerase chain reaction (RT-PCR) and Capillary electrophoresis technology.Data from the assay component ATG_ERRa_TRANS was analyzed into 1 assay endpoint. This assay endpoint, ATG_ERRa_TRANS, was analyzed in the positive analysis fitting direction relative to DMSO as the negative control and baseline of activity. Using a type of inducible reporter, measures of mRNA for gain-of-signal activity can be used to understand the reporter gene at the transcription factor-level as they relate to the gene ESRRA. Furthermore, this assay endpoint can be referred to as a primary readout, because this assay has produced multiple assay endpoints where this one serves a reporter gene function. To generalize the intended target to other relatable targets, this assay endpoint is annotated to the nuclear receptor intended target family, where the subfamily is steroidal.\nHuman liver HepG2 cells are transiently transfected with multiple reporter transcription units (MRTUs) in 6-well plates using FuGene 6 reagent (Roche; 3 ml FuGene/1 mg DNA). The MRTU constructs are regulated by a cis-regulating element (promoter). […] A major difference between the CIS and TRANS system is that in CIS activities of endogenous TFs are measured, whereas the TRANS assay evaluates changes in activities of exogenous, chimeric NR-Gal4 proteins. […] At the end of 24 hour incubation, total RNA was isolated using TriZol reagent (Invitrogen). The isolated RNA is then reverse-transcribed using oligo(dT) primer and Mo-MLV reverse transcriptase (Invitrogen) with DNAse I (Ambion) treatment for 30 min. The one-tenth of the produced cDNA was amplified by PCR using Taq DNA polymerase (Invitrogen) and two reporter sequence-specific primers. The PCR products were fluorescently labeled by primer extension with 6-arboxyfluorescein (6-FAM) 5'-labeled reporter sequence-specific primer (2 min at 95 C, 20 s at 68 C and 10 min at 72 C) and these products were digested with 5U of HpaI (New England Biolabs) for 2h at 37 C. The fragments were purified using Qiaquick PCR columns (Qiagen), analyzed on an ABI 3130xL genetic analyzer (Applied Biosystems) with peak positions identified by using a set of X-rhodamine (ROX)-labeled MapMarker1000 molecular weight standards (BioVentures). The raw capillary electrophoresis data was processed using Attagraph software (Attagene).", "values": [{"compound": "BrCCBr", "outcome": "inactive"}, {"compound": "Cl/C=C\\C[N+]12CN3CN(CN(C3)C1)C2", "outcome": "inactive"}, {"compound": "COc1cc(-c2ccc(N)c(OC)c2)ccc1N", "outcome": "inactive"}, {"compound": "COC[C@H](C)N(C(=O)CCl)c1c(C)csc1C", "outcome": "inactive"}, {"compound": "CCSC(C)CC1CC(=O)C(C(CC)=NOC/C=C/Cl)=C(O)C1", "note": "(stereo not drawn)", "outcome": "inactive"}, {"compound": "C=CC#N", "outcome": "inactive"}, {"compound": "C[C@]12CCC(=O)C[C@@H]1CC[C@@H]1[C@@H]2CC[C@]2(C)[C@@H](O)CC[C@@H]12", "outcome": "inactive"}, {"compound": "Nc1ccc(Cl)cc1C(=O)c1ccccc1", "outcome": "inactive"}, {"compound": "CCC[CH2][Sn]([Cl])([Cl])[Cl]", "outcome": "inactive"}, {"compound": "CC1(C)CCC(Cc2ccc(Cl)cc2)C1(O)Cn1cncn1", "note": "(stereo not drawn)", "outcome": "inactive"}, {"compound": "COP(=S)(OC)Oc1ccc(S(=O)(=O)N(C)C)cc1", "outcome": "inactive"}, {"compound": "NC(=O)O", "outcome": "inactive"}, {"compound": "CCN1CCC2(CC1)COc1cc3c(cc12)N(C(=O)c1ccc(-c2ccc(-c4nnc(C)o4)cc2C)cc1)CC3", "outcome": "inactive"}, {"compound": "CCOC(=O)CP(=O)(OCC)OCC", "outcome": "inactive"}, {"compound": "CC(C#N)CCC#N", "note": "(stereo not drawn)", "outcome": "inactive"}, {"compound": "O=c1[nH]c(=O)[nH]c(=O)[nH]1", "outcome": "inactive"}, {"compound": "NNC(=S)NN", "outcome": "inactive"}, {"compound": "Nc1cccc(Cl)c1", "outcome": "inactive"}, {"compound": "COP(=O)(OC)OC", "outcome": "inactive"}, {"compound": "CC(=O)C=C(C)C", "outcome": "inactive"}, {"compound": "c1ccc(N=NNc2ccccc2)cc1", "outcome": "inactive"}, {"compound": "O=[N+]([O-])c1ccc(O)c([N+](=O)[O-])c1", "outcome": "inactive"}, {"compound": "CCC(C)(C)c1ccc(O)c(C(C)(C)CC)c1", "outcome": "inactive"}, {"compound": "O=C(O)C(F)(F)C(F)(F)C(F)(F)C(F)(F)C(F)(F)C(F)(F)C(F)(F)C(F)(F)C(F)(F)C(F)(F)F", "outcome": "inactive"}, {"compound": "O=C1C2(Cl)C3(Cl)C4(Cl)C(Cl)(Cl)C5(Cl)C3(Cl)C1(Cl)C5(Cl)C24Cl", "note": "(stereo not drawn)", "outcome": "inactive"}, {"compound": "COc1ccc(C=O)cc1OC", "outcome": "inactive"}, {"compound": "ClCCBr", "outcome": "inactive"}, {"compound": "CC(C)c1ccc(CO)cc1", "outcome": "inactive"}, {"compound": "O=C1C(Cl)=C(Cl)C(=O)c2ccccc21", "outcome": "inactive"}, {"compound": "COP(=S)(OC)Oc1c(Cl)cc(C)cc1Cl", "outcome": "inactive"}, {"compound": "CCN(CC)C(=O)Cl", "outcome": "inactive"}, {"compound": "CCOP(=S)(OCC)SCCS(=O)(=O)CC", "outcome": "inactive"}, {"compound": "CC(=O)c1cc(C(C)(C)C)cc2c1CCC2(C)C", "outcome": "inactive"}, {"compound": "CC(=O)[O][Hg][c]1ccccc1", "outcome": "inactive"}, {"compound": "O=C(c1ccccc1)C(Cl)Cl", "outcome": "inactive"}, {"compound": "COc1cccc(C=O)c1", "outcome": "inactive"}, {"compound": "CN(C)P(=O)(N(C)C)N(C)C", "outcome": "inactive"}, {"compound": "CCCCOCCOC(C)=O", "outcome": "inactive"}]}]}
